From PubChem
aSyn 5UTR act: Activators working through SNCA 5'UTR binding (MLPCN); 300,000 tested, 7.1% active; AID 1814; activity score, % (tested at 7.5 µM), hits read low; alpha-synuclein 5'UTR reporter, activators screen; in the data active = activity score below about -60%
Of the large screens only hits and unclear results are named; the others gave an inactive call. The list is a sample of the results.

CC1CCCC(C)N1C(=O)C1CC(c2ccc(F)cc2)=NO1 (configuration not stated)	aSyn 5UTR act -83.8
O=C1c2ccccc2C(=O)N1CCSc1ccccc1	aSyn 5UTR act -191
COc1cnn(-c2ccc(C)cc2)c(=O)c1SCc1ccccc1	aSyn 5UTR act -76.8
COC(=O)C(Cc1ccc(OC(=O)c2ccc(C(F)(F)F)cc2)cc1)N1Cc2ccccc2C1=O (configuration not stated)	aSyn 5UTR act -137
COCC(=O)Nc1nc(-c2ccc(-c3ccccc3)cc2)cs1	aSyn 5UTR act -220
COc1cc(-c2cc(C(=O)Nc3nc4ccccc4s3)c3ccccc3n2)cc(OC)c1OC	aSyn 5UTR act -65
Cc1ccc(C(=O)/C=C/Nc2ccc3c(c2)OCO3)cc1	aSyn 5UTR act -182
O=C(CCl)NN1C(=O)NC(c2ccccc2)(c2ccccc2)C1=O	aSyn 5UTR act -86
O=C1/C(=C/c2ccc(N3CCOCC3)o2)SC(=Nc2ccccc2)N1CCc1c[nH]c2ccccc12	aSyn 5UTR act -121
C=CCN1C(=O)/C(=C/c2ccc(N(C)C)cc2)S/C1=N\c1nnc(CC)s1	aSyn 5UTR act -65
Cc1cccc(NC(=O)/C=C/c2ccc([N+](=O)[O-])s2)c1	aSyn 5UTR act -224
Cc1[nH]n(-c2ccccc2)c(=O)c1N=Nc1cccc(Cl)c1	aSyn 5UTR act -202.1
CC(C)Oc1cccc(C(=O)NC(=S)Nc2ccccc2)c1	aSyn 5UTR act -90
Cc1cc(C(=O)Nc2nnc(C3CCCCC3)s2)cs1	aSyn 5UTR act -136
CNc1nnc(-c2ccc(OC)cc2)s1	aSyn 5UTR act -75.3
O=c1nc2c(-c3ccccc3F)n[nH]n2c2ccccc12	aSyn 5UTR act -145.8
Oc1ccc(/C=N/Nc2ncc(Cl)cc2Cl)cc1	aSyn 5UTR act -73.0
CCSc1nnc(-c2ccc(Cl)cc2Cl)o1	aSyn 5UTR act -260
CN1CCN(C2Cc3cc(Cl)ccc3Sc3cc(F)ccc32)CC1 (configuration not stated)	none
O=C(Cn1cc(SCc2ccc(Cl)cc2)c2ccccc21)N1CCOCC1	aSyn 5UTR act -89.8
COCCn1c(=O)[nH]c2cc(C(=O)Nc3cccc(F)c3)ccc2c1=O	aSyn 5UTR act -113
Brc1c(CSc2nc3ccccc3o2)nc2ncccn12	aSyn 5UTR act -118
CCC(=O)c1ccc(OCc2ccc(C(=O)OC)cc2)c(OC)c1	aSyn 5UTR act -75.1
O=C(COc1ccc(Cc2ccccc2)cc1)c1ccc(F)cc1	aSyn 5UTR act -72
CCCCOc1ccc(C(=O)N2CCCC2)cc1	aSyn 5UTR act -63
COc1ccc(NC(=O)OC(C)C)cc1	aSyn 5UTR act -69.5
CCOC(=O)c1sc(N)c(C(=O)OCC)c1C	aSyn 5UTR act -65
CCCNC(=O)c1ccc2c(=O)c(O)c(-c3ccsc3)[nH]c2c1	none
O=[N+]([O-])c1ccc(/C=N/n2cnc3ccccc32)s1	none
Cc1ccc(NC(=O)Nc2ccccc2CC[N+](=O)[O-])cc1	aSyn 5UTR act -79
CSc1ccc(NC(=O)Nc2ccccc2C(N)=O)cc1	aSyn 5UTR act -92
O=[N+]([O-])c1cccc(-c2nnc(-c3ccc4c(c3)OCO4)o2)c1	aSyn 5UTR act -78
c1cc2c(cc1C1=NNC(=NC3CC3)SC1)OCCO2	none
O=[N+]([O-])c1cccc(-c2nnc(-c3ccccc3)o2)c1	none
COc1cc(SC)ccc1C(=O)Nc1nc2ccccc2[nH]1	none
COc1ccc(C(=O)Nc2ccc3[nH]ccc3c2)cc1	none
O=C(/C=C/c1cccc(Cl)c1)c1ccc([N+](=O)[O-])o1	none
CCCS(=O)(=O)c1nc(S(=O)(=O)c2ccc(Cl)cc2)c(N2CCC(O)CC2)s1	aSyn 5UTR act -94.6
COc1ccc(NC(=S)N/C(=N/CS(=O)(=O)c2ccccc2)c2ccccc2)cc1	aSyn 5UTR act -89.5
CC1CC(=O)c2c(cc3c(-c4c(O)cc(O)c5c(O)c6c(cc45)OC(C)CC6=O)c(O)cc(O)c3c2O)O1 (configuration not stated)	none
O=C1CCN(Cc2ccccc2)CCN1CCOc1ccccc1	aSyn 5UTR act -99
COc1cccc(NC(=O)NC2(C(F)(F)F)Oc3ccccc3O2)c1	aSyn 5UTR act -77
COC(=O)c1sccc1NC(=O)c1ccc(OC)cc1OC	aSyn 5UTR act -98
CCOc1nc(C)ccc1-c1noc(-c2ccco2)n1	aSyn 5UTR act -79
CC(=C/c1ccc(C(C)C)cc1)/C=N/NC(=O)c1ccncc1	aSyn 5UTR act -110
CCC(=O)NNc1nc2c(C)cc(C)cc2s1	aSyn 5UTR act -63.2
O=C(/C=C/c1cccnc1)c1ccc(NC(=O)c2cccc(Br)c2)cc1	aSyn 5UTR act -103
O=C1c2sc3nc4n(c(=O)c3c2CCC1Br)CCCCC4 (configuration not stated)	aSyn 5UTR act -180
N/C(=N\OC(=O)c1ccco1)c1cccc([N+](=O)[O-])c1	aSyn 5UTR act -210
CN(C)C(=O)c1ccc2c(c1[N+](=O)[O-])C(=O)c1ccccc1C2=O	aSyn 5UTR act -116
Nc1nnnn1/N=C/C(Br)=C/c1ccccc1	aSyn 5UTR act -251
C/C(=N\Nc1nc2ccccc2[nH]1)c1ccccn1	none
Clc1ccc(-c2noc(/C=C/c3ccccc3)n2)cc1	aSyn 5UTR act -93.7
Cc1ccc(NC(=O)N2CCCCCC2)cc1	aSyn 5UTR act -74
CC(=O)Oc1ccccc1C(=O)Nc1ccccc1	aSyn 5UTR act -93
O=C(O)c1ccc2c(c1)C(=O)N(c1ccc(C(=O)OCC(=O)c3ccccc3)cc1)C2=O	aSyn 5UTR act -62
Cc1[nH]n(-c2ccc(Cl)cc2)c(=O)c1N=Nc1cccnc1	aSyn 5UTR act -92.6
COc1ccccc1C(=O)Nc1ccc(Br)cc1C	aSyn 5UTR act -96.2
COc1cc2ccccc2cc1C(=O)Nc1ccc(C)cc1	aSyn 5UTR act -186
COc1ccc(NC(=O)N2CCCCCC2)cc1	aSyn 5UTR act -77
CN(C)c1ccc(C2Nc3ccccc3C(=O)N2CCCN2CCOCC2)cc1 (configuration not stated)	aSyn 5UTR act -120
CN(C)/C=C(\C#N)C(=O)Nc1ccccc1	aSyn 5UTR act -73
COC(=O)Nc1nc2ccc(Br)cc2s1	aSyn 5UTR act -147.6
CC(=O)c1c(C)[nH]c(C(=O)NCCc2c[nH]c3ccccc23)c1C	aSyn 5UTR act -89
C=C[C@@]1(C)CC(=O)[C@]2(O)[C@@]3(C)[C@@H](O)CCC(C)(C)[C@@H]3[C@H](OC(C)=O)[C@H](O)[C@@]2(C)O1	none
O=C(CSc1nc2ccccc2s1)Nc1ccc2c(c1)oc1ccccc12	aSyn 5UTR act -80.2
C/C(=N\Nc1ccccc1)c1cccc(N)c1	aSyn 5UTR act -91.7
Cc1ccc(NCc2nc3ccccc3n2C)cc1C	aSyn 5UTR act -113.0
O=C(/C=C/Nc1cccc(O)c1)c1ccccc1	aSyn 5UTR act -180
CC(C)c1ccc2c(c1)C(c1ccc(N3CCOCC3)cc1)=NNC(c1cccs1)=N2	aSyn 5UTR act -103
CCn1ncc(/C=N\NC(=O)c2csc3ccccc23)c1C	aSyn 5UTR act -66
Cc1cc(N)ccc1N=Nc1c(C)n(C)n(-c2ccccc2)c1=O	aSyn 5UTR act -73.2
Cc1cccc(/C(N)=N/OC(=O)c2cccs2)c1	aSyn 5UTR act -105.5
COc1ccc(-c2coc3cc4oc(=O)cc(-c5ccccc5)c4cc23)cc1F	none
CCOC(=O)C(C)N1C(=O)S/C(=C/c2cc(C)n(-c3ccccn3)c2C)C1=O (configuration not stated)	aSyn 5UTR act -143.0
COc1ccccc1C(=O)Nc1ccc2ccccc2c1	aSyn 5UTR act -88
N/C(=N\OC(=O)C12CC3CC(CC(C3)C1)C2)c1ccccc1	aSyn 5UTR act -134
Cc1ccc(C(=O)Nc2ncc([N+](=O)[O-])s2)cc1	none
CC(=O)Nc1ccc(N/C=C/C(=O)c2ccccc2)cc1	aSyn 5UTR act -255
CN1CCc2c(sc(NC(=O)c3ccc4ccccc4c3)c2C(N)=O)C1	aSyn 5UTR act -108.2
